{"source": "PubChem BioAssay AID686979", "about": "(National Center for Advancing Translational Sciences (NCATS), 2013)", "note": "In all, about 420,000 compounds went through this assay and about 50,000 (12%) were called active. Inconclusive results (about 26%) are left out. This is one part of a sample in which actives are shown more often than they occur. Calls follow the shape of the dose curve; as a rule, active = well fitted inhibition curve with a large enough effect; inconclusive = small, poorly fitted or top-dose-only effect; inactive = flat fitted curve, though single readings scatter."}
{"experiment": "qHTS for Inhibitors of human tyrosyl-DNA phosphodiesterase 1 (TDP1): qHTS in cells in presence of CPT; also: nearly all actives have a fitted effect of over 55% in size; also: potency is read from the fitted curve at half-maximal effect; as to activity change, negative = growth inhibition: % is scaled to controls: 0 for no effect and ±100 for the full control effect", "settings": "chicken DT40 Tdp1-/-;hTDP1 cells + 20 nM CPT, ATP luminescence, 48 h; series mostly up to 46.2 µM; activity change, negative = growth inhibition: at the top concentration", "outline": "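Chicken DT40 Tdp1-/- cells stably complemented with human TDP1 were seeded at 400 cells/well in medium containing 20 nM camptothecin, exposed to pin-transferred compounds, and grown at 37 °C for at least 48 hr. Viability was read as ATP luminescence.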"}
{"compound": "CC(=O)c1nn(-c2ccc(OC(F)(F)F)cc2)nc1Nc1ccccc1", "activity change, negative = growth inhibition": "-15.7% (inactive)"}
{"compound": "CCCC(O)(c1ccc(OC)cc1)C(CN(C)C)c1ccccc1", "note": "(stereo not drawn)", "activity change, negative = growth inhibition": "-2.36% (inactive)"}
{"compound": "COc1ccc2c(C(=O)c3ccc(C)cc3)n(CCC(N)=O)[n+]([O-])c2c1", "activity change, negative = growth inhibition": "-8.64% (inactive)"}
{"compound": "Cc1cccn2c(=O)c3cc(C(=O)NCCN4CCOCC4)c(=N)n(Cc4cccnc4)c3nc12", "Potency": "13 µM (active)"}
{"compound": "COc1ccccc1CNC(=O)CNC(=O)c1cn(-c2ccccc2OC)c(=O)c2ccccc12", "activity change, negative = growth inhibition": "3.6% (inactive)"}
{"compound": "Cc1c(NC(=O)c2c([N+](=O)[O-])cnn2C)c(=O)n(-c2ccccc2)n1C", "activity change, negative = growth inhibition": "-1.75% (inactive)"}
{"compound": "CCCCn1c(N)c(N(CCC(C)C)C(=O)c2ccc([N+](=O)[O-])o2)c(=O)[nH]c1=O", "activity change, negative = growth inhibition": "-28.3% (inactive)"}
{"compound": "CSc1nc(Nc2ccc(F)cc2)cc(-c2ccccc2)n1", "Potency": "14.6 µM (active)"}
{"compound": "CCCc1ccc(C(=O)[C@@H]2[C@@H](C(C)=O)N3c4ccc(F)cc4C=C[C@@H]3[C@@]23C(=O)Nc2ccccc23)cc1", "Potency": "23.1 µM (active)"}
{"compound": "OCC(O)CN(c1ccccc1)c1ccccc1", "note": "(stereo not drawn)", "activity change, negative = growth inhibition": "-5.37% (inactive)"}
{"compound": "COc1ccc(/C(N)=N/OC(=O)CCCc2ccccc2)cc1", "activity change, negative = growth inhibition": "4.34% (inactive)"}
{"compound": "Cc1cccc(-c2nc(SCC(=O)Nc3cc(C)on3)c3c(=O)n(C)c(=O)n(C)c3n2)c1", "activity change, negative = growth inhibition": "9.94% (inactive)"}
{"compound": "Cc1cccc(N(C(=O)Cn2nnc(-c3ccc(C)o3)n2)C(C(=O)NC2CCCC2)c2ccncc2)c1", "note": "(stereo not drawn)", "activity change, negative = growth inhibition": "-14.6% (inactive)"}
{"compound": "COC(=O)c1cccc(N2C(=O)C3C4C=CC(CC4)C3C2=O)c1", "note": "(stereo not drawn)", "activity change, negative = growth inhibition": "5.7% (inactive)"}
{"compound": "COc1ccc(SC[C@H](Cc2ccccc2)N2CCN(CCc3ccccc3)CCC2=O)cc1", "Potency": "23.1 µM (active)"}
{"compound": "Fc1ccccc1C(c1nnnn1Cc1ccc2c(c1)OCO2)N1CCN(Cc2ccccc2)CC1", "note": "(stereo not drawn)", "Potency": "14.6 µM (active)"}
{"compound": "Cc1ccc(C)c(NC2=NCC(=O)N2c2ccc3c(c2)OCCO3)c1", "activity change, negative = growth inhibition": "-1.47% (inactive)"}
{"compound": "Cc1cccc(-c2nc3ccccc3c(=O)n2NC(=O)Cc2ccc(Cl)cc2)c1", "activity change, negative = growth inhibition": "7.87% (inactive)"}
{"compound": "CN(C)c1ccc(C(CNS(=O)(=O)c2cc(F)ccc2F)N2CCOCC2)cc1", "note": "(stereo not drawn)", "activity change, negative = growth inhibition": "-9.33% (inactive)"}
{"compound": "COc1ccc(CCNC(=O)CCC(=O)NC2CCCCC2)cc1OC", "activity change, negative = growth inhibition": "-17.8% (inactive)"}
{"compound": "Cc1ccc(C(CNC(=O)Nc2cccc(C)c2)N2CCN(C)CC2)cc1", "note": "(stereo not drawn)", "activity change, negative = growth inhibition": "-3.68% (inactive)"}
{"compound": "O=C(C1CC(=O)N(C2CCCC2)C1)N1CCN(c2cccc(C(F)(F)F)c2)CC1", "note": "(stereo not drawn)", "Potency": "14.6 µM (active)"}
{"compound": "S=C(NN=Cc1ccccn1)Nc1ccccn1", "Potency": "1.46 µM (active)"}
{"compound": "CCN(C(=O)CSc1nc(N)cc(=O)[nH]1)C1CCS(=O)(=O)C1", "note": "(stereo not drawn)", "activity change, negative = growth inhibition": "-3.6% (inactive)"}
{"compound": "O=C(COC(=O)CCCN1C(=O)c2cccc3cccc(c23)C1=O)NC1CCS(=O)(=O)C1", "note": "(stereo not drawn)", "activity change, negative = growth inhibition": "4.29% (inactive)"}
{"compound": "CCc1ccnc(NC(=O)Nc2ccc(OCc3ccccc3)cc2)c1", "activity change, negative = growth inhibition": "-10.7% (inactive)"}
{"compound": "Cc1ccccc1Nc1c([N+](=O)[O-])ccc2nonc12", "activity change, negative = growth inhibition": "5.39% (inactive)"}
{"compound": "O=C(NCCS(=O)(=O)NCc1ccc(F)cc1)c1ccccc1", "activity change, negative = growth inhibition": "-16.7% (inactive)"}
{"compound": "CC(C)c1ccc(C2C(C(=O)c3ccco3)=C(O)C(=O)N2CC2CCCO2)cc1", "note": "(stereo not drawn)", "Potency": "20.6 µM (active)"}
{"compound": "COc1ccc(Cl)cc1NC(=O)CCC(=O)c1ccc(C)cc1", "activity change, negative = growth inhibition": "-25.1% (inactive)"}
{"compound": "O=C(COc1ccccc1)NCc1ccc2c(c1)CCN2C(=O)c1ccc(F)cc1", "Potency": "16.4 µM (active)"}
{"compound": "Cc1c(C(=O)OCC(=O)N2CCCC2=O)oc2ccccc12", "activity change, negative = growth inhibition": "14.4% (inactive)"}
{"compound": "COC(=O)c1ccc(NC(=O)C23CC4CC(C2)CC(n2cnc(Cl)n2)(C4)C3)cc1", "Potency": "20.6 µM (active)"}
{"compound": "COc1ccc(Cc2nnc(SCC(=O)Nc3ccc(C)c(Cl)c3)[nH]c2=O)cc1", "activity change, negative = growth inhibition": "3.75% (inactive)"}
{"compound": "O=C(C1CC(=O)N(C2CCCCC2)C1)N1CCN(c2ccccc2)CC1", "note": "(stereo not drawn)", "activity change, negative = growth inhibition": "-10.9% (inactive)"}
{"compound": "Nc1nc2ncccn2c1-c1ccccc1", "activity change, negative = growth inhibition": "6.86% (inactive)"}
{"compound": "Cc1cc(C)nc(N/N=C/c2c(CO)cnc(C)c2O)n1", "activity change, negative = growth inhibition": "0.526% (inactive)"}
{"compound": "CC(=O)NC(Cc1c[nH]c2ccccc12)C(=O)NCCc1ccccc1", "note": "(stereo not drawn)", "activity change, negative = growth inhibition": "-18.1% (inactive)"}
{"compound": "Cc1ccc(-c2csc(-c3c[nH]c4ccccc34)n2)cc1", "Potency": "16.4 µM (active)"}
{"compound": "CC(C)[C@@H](C(=O)O)N(Cc1cccc(CN([C@H](C(=O)O)C(C)C)S(C)(=O)=O)c1)S(C)(=O)=O", "activity change, negative = growth inhibition": "-12.6% (inactive)"}
{"compound": "Cc1ccc(Nc2ncnc3c2cnn3C)c(C)c1", "activity change, negative = growth inhibition": "-27.3% (inactive)"}
{"compound": "CCOc1ccc(S(=O)(=O)NCCC(=O)NNC(=O)c2ccc(F)cc2)cc1", "activity change, negative = growth inhibition": "-15.8% (inactive)"}
{"compound": "O=c1ccn([C@@H]2O[C@H](CNS(=O)(=O)c3cc4ccccc4s3)[C@@H](O)[C@H]2O)c(=O)[nH]1", "activity change, negative = growth inhibition": "-10.7% (inactive)"}
{"compound": "O=C(COc1ccc(Cl)cc1[N+](=O)[O-])N1CCCCC1", "activity change, negative = growth inhibition": "-12.8% (inactive)"}
{"compound": "COc1ccc2c(c1)c1ncn(Cc3ccccn3)c(=O)c1n2C", "activity change, negative = growth inhibition": "-5.08% (inactive)"}
{"compound": "CCn1c(=O)c2cc(C(=O)Nc3cccc(C(C)=O)c3)sc2c2ccccc21", "activity change, negative = growth inhibition": "-18.9% (inactive)"}
{"compound": "Cc1ccc(C(=O)N/C(=C\\c2ccco2)C(=O)NC2CCS(=O)(=O)C2)cc1", "note": "(stereo not drawn)", "activity change, negative = growth inhibition": "13.6% (inactive)"}
{"compound": "CCCOc1ccc(C(=O)CCC(=O)OC(C)C(=O)Nc2ccc(NC(C)=O)cc2)cc1", "note": "(stereo not drawn)", "activity change, negative = growth inhibition": "12.4% (inactive)"}
{"compound": "CCN1C(=O)c2cccc3c(N)ccc1c23", "Potency": "11.6 µM (active)"}
{"compound": "Nc1cc(=O)nc(SCc2ccccc2)n1Cc1ccco1", "activity change, negative = growth inhibition": "26.4% (inactive)"}
{"compound": "CCN1CCN(C(=O)CSc2ccc(C)cc2)CC1", "activity change, negative = growth inhibition": "12.1% (inactive)"}
{"compound": "COc1ccccc1OC(C)C(=O)Nc1ccc(S(=O)(=O)Nc2nccs2)cc1", "note": "(stereo not drawn)", "activity change, negative = growth inhibition": "2.34% (inactive)"}
{"compound": "COc1cccc(CNC(=O)Cn2c(=O)c3cccn3c3ccc(F)cc32)c1OC", "activity change, negative = growth inhibition": "-10.8% (inactive)"}
{"compound": "O=c1[nH]c2ccc(S(=O)(=O)N3CCCC3)cc2[nH]1", "activity change, negative = growth inhibition": "-16.4% (inactive)"}
{"compound": "O=C(CC(NCc1cccnc1)C(=O)O)Nc1ccc(O)cc1", "note": "(stereo not drawn)", "activity change, negative = growth inhibition": "10.1% (inactive)"}
{"compound": "COc1ccc(S(=O)(=O)NC(C)C(=O)NCc2ccncc2)cc1Cl", "note": "(stereo not drawn)", "activity change, negative = growth inhibition": "-17.2% (inactive)"}
{"compound": "CCCn1nc(NS(=O)(=O)c2ccc(F)cc2)c2cc3ccccc3nc21", "activity change, negative = growth inhibition": "-5.62% (inactive)"}
{"compound": "O=C(COC(=O)/C=C/c1cccs1)NC1CCCCC1", "activity change, negative = growth inhibition": "-15.2% (inactive)"}
{"compound": "Cc1ccc(Nc2c(O)nc[nH]c2=O)cc1C", "activity change, negative = growth inhibition": "8.79% (inactive)"}
{"compound": "CN(c1ccccc1)S(=O)(=O)c1ccc(C(=O)NCCc2ccccc2)cc1", "activity change, negative = growth inhibition": "-22% (inactive)"}
{"compound": "Cc1cc(C)n(-c2ccc(C(=O)O)cc2[N+](=O)[O-])n1", "activity change, negative = growth inhibition": "14.8% (inactive)"}
{"compound": "Cc1c(O)cc(O)c2c(=O)c(-c3ccc(O)cc3)coc12", "activity change, negative = growth inhibition": "0.0845% (inactive)"}
{"compound": "O=C(OCC(=O)N1CCCC1)c1ccc(Cl)nc1", "activity change, negative = growth inhibition": "-5.05% (inactive)"}
